Laboratory results from PubChem BioAssay.
The source made the active and inactive calls. Unless noted, how the calls were made is not given here.

Columns and labels:
[1] = test system: XIP peptide (Xip251-270) binding; test: XIP fragment 251-270 binding compounds – biochemical, small-molecule microarray, fluorescence 635/667 nm, 0.1 µg/mL protein, primary screen (AID 1182); conditions: fluorescent protein binding, 635 nm, higher = more signal, called active from +8 up or from −8 down
[2] = test system: XIP peptide (Xip251-270); test: compounds binding XIP fragment 251-270 – biochemical, small-molecule microarray, fluorescence 635/667 nm, 0.5 µg/mL protein, primary screen (AID 1183); conditions: fluorescence 635 nm, higher = more signal
[3] = blood-stage malaria parasite viability loss – strain 3D7, DAPI fluorescence, 100 nL, primary screen (AID 1184);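 further: parasites grown inside human red blood cells in medium with human serum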; conditions: P. falciparum 3D7 growth, 3 d, higher = more signal
[4] = target: Homeobox protein Hox-A13 (Mus musculus) (UniProt Q62424); test: disruptors of Hoxa13 oligonucleotide interaction – biochemical, fluorescence polarization, labeled oligonucleotide, primary screen (AID 1185); conditions: Hoxa13:DNA binding, 15 min, higher = more signal, called active from +8 up or from −8 down
[5] = blockers of DNA damage checkpoint Chk1 activation – imaging, HeLa, hydroxyurea, phospho-Chk1 antibody, percent positive cells, primary screen (AID 1186); conditions: hydroxyurea-induced phospho-Chk1 immunofluorescence imaging, higher = more signal
[6] = blockers of DNA damage checkpoint Chk1 activation – imaging, HeLa, hydroxyurea, phospho-Chk1 nuclear intensity, primary screen (AID 1187); conditions: hydroxyurea-induced phospho-Chk1 immunofluorescence imaging, higher = more signal

Homeobox protein Hox-A13 (Mus musculus), sequence (Q62424 whole entry, looked up): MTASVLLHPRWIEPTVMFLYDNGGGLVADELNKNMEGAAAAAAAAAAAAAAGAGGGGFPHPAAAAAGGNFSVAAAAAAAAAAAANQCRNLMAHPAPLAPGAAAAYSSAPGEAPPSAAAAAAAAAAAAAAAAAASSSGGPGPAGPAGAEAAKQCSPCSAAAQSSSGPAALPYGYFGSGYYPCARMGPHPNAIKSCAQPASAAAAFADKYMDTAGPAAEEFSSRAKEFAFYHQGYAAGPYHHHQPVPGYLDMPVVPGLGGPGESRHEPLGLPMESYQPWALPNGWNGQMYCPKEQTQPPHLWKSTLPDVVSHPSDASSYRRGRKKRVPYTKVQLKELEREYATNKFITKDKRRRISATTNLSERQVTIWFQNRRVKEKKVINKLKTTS

Compound	composite z-score [1]	composite z-score [2]	z-score [3]	z-score [4]	z-score [5]	z-score [6]
CC(C)c1ccc(NN2C(C(O)c3ccc(C#N)cc3)C=CC3C(=O)N(c4ccccc4)C(=O)C32)cc1 (stereo not given)	0.105 (inactive)	0.752	0.109	-2.79 (inactive)	0.879 (inactive)	0.815 (inactive)
CC(=O)NCCCC[C@@H]1NC(=O)[C@@H]2C[C@H](C(=O)NCCCCCN)[C@H](c3ccc(O)cc3)N2C1=O	0.0292 (inactive)	0.891	-1.13	-3.21 (inactive)	0.156 (inactive)	0.317 (inactive)
C=C(COC)C(=O)CC[C@@H](OC(C)=O)c1cccc(OCCO)c1	0.309 (inactive)	-0.0276	-0.988	-3.69 (inactive)	0.367 (inactive)	-0.113 (inactive)
O=C1O[C@H](c2ccccc2)[C@H](c2ccccc2)N2[C@H]1[C@@H](C(=O)O)[C@]1(C(=O)Nc3ccc(C#CCCO)cc31)[C@H]2c1ccccc1OCCO	0.154 (inactive)	0.736	-1.08	-6.55 (inactive)	0.55 (inactive)	0.175 (inactive)
COCC(=C=CC[C@H](O)c1ccc(OCCO)cc1)CCO	0.407 (inactive)	-0.252	-2.93	-3.28 (inactive)	-0.638 (inactive)	-0.571 (inactive)
COc1cc2c(cc1O)C(C1CC1)N(C)CC2 (stereo not given)	-0.198 (inactive)	0.598	-0.871	-4.09 (inactive)	0.2 (inactive)	0.406 (inactive)
COc1ccc([Si](C)(C)[C@@H]2[C@@H](CCO)O[C@]3(C(=O)N(Cc4cccc(NC(=O)[C@H](C)O)c4)c4ccccc43)[C@H]2C)cc1	0.789 (inactive)	0.755	-2.69	-5.95 (inactive)	0.214 (inactive)	-0.189 (inactive)
COC(=O)[C@@]1(Cc2ccc(F)cc2)[C@H]2c3cc(C(=O)N4CCCC4)n(Cc4ccc(C)c(F)c4F)c3C[C@H]2CN1C(=O)c1ccccc1	-0.0082 (inactive)	-0.953	-1.53	-6.02 (inactive)	0.533 (inactive)	0.459 (inactive)
CCC1=C2CN(Cc3ccccc3)[C@@H](C(=O)Cc3ccccc3)C2C=CCC1 (stereo not given in full)	0.932 (inactive)	0.758	-1.75	-4.07 (inactive)	0.313 (inactive)	-0.119 (inactive)
COc1ccc([Si](C)(C)[C@@H]2[C@@H](CCO)O[C@]3(C(=O)N(Cc4ccccc4)c4ccc(N5C(=O)c6cccc7cccc5c67)cc43)[C@H]2C)cc1	0.533 (inactive)	0.541	-2.76	-0.268 (inactive)	-0.991 (inactive)	-0.379 (inactive)
CCOC(=O)[C@@H]1CCCCN1C(=O)C(=O)OC	0.636 (inactive)	0.271	1.99	0.731 (inactive)	0.284 (inactive)	-0.0933 (inactive)
O=C(NCCN1CCOCC1)[C@@H]1c2ccccc2C(=O)N(C2Cc3ccccc3C2)[C@H]1c1ccc(CO)cc1	1.54 (inactive)	0.584	-0.98	-3.28 (inactive)	-0.61 (inactive)	-0.411 (inactive)
NCCCCCNC(=O)[C@H]1C[C@H]2C(=O)N3CCC[C@H]3C(=O)N2[C@H]1c1cccc(OCCO)c1	1.19 (inactive)	0.707	-1.24	-2.47 (inactive)	-0.0667 (inactive)	0.53 (inactive)
CC1CC/C=C\[C@H]2OC34C=CCN(C(C)(C)C)C(=O)[C@H]3N(CCCCCO)C(=O)[C@@H]4C2C(=O)O1 (stereo not given in full)	0.28 (inactive)	-0.48	-0.375	-4.58 (inactive)	0.139 (inactive)	0.408 (inactive)
COc1ccc([Si](C)(C)[C@H]2[C@H](CC(=O)N(CCO)Cc3ccccc3)O[C@@]3(C(=O)N(C)c4c(Br)cc(C)cc43)[C@@H]2C)cc1	0.159 (inactive)	0.334	-2.08	-6.1 (inactive)	-1.82 (inactive)	-1.22 (inactive)
CCCN1C(=O)[C@]2(Cc3ccccc31)N=C(c1ccc(OCCCO)cc1)O[C@@H]2c1ccccc1	-0.0074 (inactive)	0.763	-2.32	-6.66 (inactive)	0.0183 (inactive)	0.825 (inactive)
COC(=O)[C@@]1(Cc2ccccc2)[C@H]2c3cc(C(=O)N(C)C)n(Cc4ccc(C)o4)c3C[C@H]2CN1C(=O)c1ccccc1	0.681 (inactive)	-0.523	-1.81	0.0385 (inactive)	1.19 (inactive)	0.841 (inactive)
CN(C)C(=O)[C@@]1(Cc2ccccc2)N=C(c2ccc(OCCCO)cc2)O[C@H]1c1ccccc1	1.66 (inactive)	0.444	-1.58	-6.14 (inactive)	-0.499 (inactive)	-0.304 (inactive)

Compound	composite z-score [1]	composite z-score [2]	z-score [3]	z-score [4]	z-score [5]	z-score [6]
COc1ccc(C#Cc2ccc3c(c2)[C@]2(C(=O)N3)[C@H](c3ccc(OCCO)cc3)N3[C@H](c4ccccc4)[C@H](c4ccccc4)OC(=O)[C@H]3[C@@H]2C(=O)NC[C@H](O)c2ccccc2)cc1	0.47 (inactive)	0.691	-1.78	-1.01 (inactive)	-0.387 (inactive)	-0.263 (inactive)
C=CCNC(=O)[C@H]1[C@@H]2C(=O)O[C@@H](c3ccccc3)[C@@H](c3ccccc3)N2[C@@H](c2ccccc2OCCO)[C@]12C(=O)N(C(=O)OCCOC)c1ccc(C#CC3(O)CCCCCC3)cc12	0.892 (inactive)	0.712	-2.15	-0.807 (inactive)	-0.485 (inactive)	-0.428 (inactive)
CCCCCCCCCC(O)C1C=CC2C(=O)N(c3ccccc3)C(=O)C2N1Nc1cc(OC)c(OC)c(OC)c1 (stereo not given)	-0.26 (inactive)	0.206	-0.412	-2.06 (inactive)	0.297 (inactive)	0.0284 (inactive)
Cn1cccc1C(O)C1C=CC2C(=O)N(c3ccccc3)C(=O)C2N1Nc1ccccc1 (stereo not given)	0.622 (inactive)	0.801	-0.255	-4.04 (inactive)	0.121 (inactive)	-0.436 (inactive)
COCCOC(=O)N1C(=O)[C@@]2(c3cc(C#CC4=CCCCC4)ccc31)[C@H](c1ccccc1OCCO)N1[C@H](c3ccccc3)[C@H](c3ccccc3)OC(=O)[C@H]1[C@@H]2C(=O)N1CCN(c2ncccn2)CC1	0.735 (inactive)	0.55	-1.86	1.02 (inactive)	-0.333 (inactive)	-0.385 (inactive)
C=CC[C@@]1(C(=O)NCCCOC)N=C(c2ccc(OCCCO)cc2)O[C@@H]1c1ccccc1N=[N+]=[N-]	0.05 (inactive)	0.516	-2.29	-6.15 (inactive)	-0.679 (inactive)	-0.6 (inactive)
Cc1ccc(S[C@]2(C(=O)NC(C)C)CC(=O)N(Cc3cc(C(F)(F)F)cc(C(F)(F)F)c3)[C@@H]2c2ccc(CO)cc2)cc1	0.706 (inactive)	0.49	-0.938	-2.62 (inactive)	0.0619 (inactive)	0.116 (inactive)
O=C1OCCC=C[C@H]2OC34C=CCN(c5ccc6ccccc6c5)C(=O)[C@H]3N(CCCO)C(=O)[C@@H]4C12 (stereo not given in full)	-0.725 (inactive)	-0.617	-1.83	-2.31 (inactive)	-0.292 (inactive)	-0.64 (inactive)
CCCCC(O)C1C=CC2C(=O)N(C)C(=O)C2N1N(c1ccccc1)c1ccccc1 (stereo not given)	0.289 (inactive)	0.771	1.01	-4.42 (inactive)	-0.0768 (inactive)	-0.691 (inactive)
COc1cc(C(O)C2C=CC3C(=O)N(C)C(=O)C3N2Nc2ccccc2)cc(OC)c1OC (stereo not given)	1.13 (inactive)	-0.0114	-0.164	-3.7 (inactive)	-0.129 (inactive)	-0.0016 (inactive)
CC1CC/C=C\[C@H]2OC34C=CCN(c5ccc6ccccc6c5)C(=O)[C@H]3N(CCCO)C(=O)[C@@H]4C2C(=O)O1 (stereo not given in full)	-0.103 (inactive)	0.327	0.293	-5.63 (inactive)	0.486 (inactive)	0.104 (inactive)
CC(C)C(CO)N1C(=O)[C@@H]2C3C(=O)OCCC/C=C\[C@H]3OC23C=CCN(c2ccc4ccccc4c2)C(=O)[C@@H]13 (stereo not given in full)	0.0076 (inactive)	0.0118	0.674	-6.34 (inactive)	0.467 (inactive)	0.516 (inactive)
CO[C@H]1O[C@H](CO)[C@@H](OC(=O)Nc2ccc(Br)cc2)[C@@H]2OC(=O)[C@@H](Cc3ccccc3)C/C=C/C[C@H](Cc3ccccc3)C(=O)O[C@@H]12	0.491 (inactive)	0.693	-0.683	-1.27 (inactive)	-0.324 (inactive)	0.406 (inactive)
CCOC(=O)C[C@H]1[C@H](OC(=O)Cc2ccc3c(c2)OCO3)[C@@H](NC(=O)c2ccc3ccccc3n2)c2cc(OCCCO)ccc2N1C(=O)c1ccccc1	0.269 (inactive)	0.256	-1.03	-2.41 (inactive)	-0.705 (inactive)	-0.277 (inactive)
CCCCN1CC=CC23O[C@@H]4/C=C\CCCOC(=O)C4[C@H]2C(=O)N(CCO)[C@@H]3C1=O (stereo not given in full)	0.51 (inactive)	0.157	-1.09	-5.46 (inactive)	-0.302 (inactive)	0.214 (inactive)
CCOC(=O)C[C@H]1[C@H](OC(=O)c2ccc(-c3ccccc3)cc2)[C@@H](NC(=O)CC(C)C)c2cc(OCCCO)ccc2N1C(=O)c1ccc2ccccc2n1	-0.349 (inactive)	0.381	-0.459	-2.19 (inactive)	0.319 (inactive)	0.571 (inactive)
C=CC[C@@H](OC(=O)Nc1ccc(OC)cc1)c1ccc(O)c(F)c1	1.29 (inactive)	-1.1	0.765	-3.65 (inactive)	0.0919 (inactive)	0.0113 (inactive)
